Source: PubChem BioAssay (NCATS)
Records with an inconclusive call do not appear. Calls of active or inactive are those of the source. Unless noted, calls come from the whole dose curve; as a rule, active = well fitted curve in the direction sought with a large enough effect; inconclusive = small, poorly fitted or top-dose-only effect, or another doubt; inactive = no such curve, though single readings can be large; an effect the other way counts as inactive or inconclusive.

Legend:
[1] = qHTS for Inhibitors of Plasmodium falciparum (DD2) proliferation (AID 504314)
In short: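 Erythrocytes infected with P. falciparum (0.3% parasitemia, 2.5% hematocrit final) were incubated with compounds for 72 h at 37C, 5% CO2. Parasite DNA was detected by SYBR Green I fluorescence after saponin/Triton lysis, normalized to artemisinin (0.29 uM) and DMSO controls.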

[2] = qHTS for Inhibitors of Plasmodium falciparum (GB4) proliferation (AID 504315); note: nearly all actives have a fitted effect of over 50% in size
In short: (§1)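 Erythrocytes infected with P. falciparum line (0.3% parasitemia, 2.5% hematocrit final) incubated with compounds 72 h at 37 °C, 5% CO2; SYBR Green lysis buffer added, fluorescence read next day. Normalized to 0.29 uM artemisinin and DMSO.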

[3] = qHTS for Inhibitors of Plasmodium falciparum (7G8) proliferation (AID 504316); note: nearly all actives have a fitted effect of over 65% in size
In short: as §1

[4] = qHTS for Inhibitors of Plasmodium falciparum (HB3) proliferation (AID 504318); note: nearly all actives have a fitted effect of over 60% in size
In short: as §1

[5] = qHTS for Inhibitors of Plasmodium falciparum (CP250) proliferation (AID 504320)
In short: as §1

[6] = target: Atrial natriuretic peptide receptor 1 (Homo sapiens) (UniProt P16066); test: Natriuretic polypeptide receptor (hNpr1) antagonism - Pilot CMLD screen (AID 1347052; calls by dose curve;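 note: cGMP level read as GloSensor luciferase luminescence after agonist stimulation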)

Measured: Potency
Potency is the fitted concentration of half-maximal effect.

Chain of Atrial natriuretic peptide receptor 1 (Homo sapiens) (P16066 whole entry, looked up): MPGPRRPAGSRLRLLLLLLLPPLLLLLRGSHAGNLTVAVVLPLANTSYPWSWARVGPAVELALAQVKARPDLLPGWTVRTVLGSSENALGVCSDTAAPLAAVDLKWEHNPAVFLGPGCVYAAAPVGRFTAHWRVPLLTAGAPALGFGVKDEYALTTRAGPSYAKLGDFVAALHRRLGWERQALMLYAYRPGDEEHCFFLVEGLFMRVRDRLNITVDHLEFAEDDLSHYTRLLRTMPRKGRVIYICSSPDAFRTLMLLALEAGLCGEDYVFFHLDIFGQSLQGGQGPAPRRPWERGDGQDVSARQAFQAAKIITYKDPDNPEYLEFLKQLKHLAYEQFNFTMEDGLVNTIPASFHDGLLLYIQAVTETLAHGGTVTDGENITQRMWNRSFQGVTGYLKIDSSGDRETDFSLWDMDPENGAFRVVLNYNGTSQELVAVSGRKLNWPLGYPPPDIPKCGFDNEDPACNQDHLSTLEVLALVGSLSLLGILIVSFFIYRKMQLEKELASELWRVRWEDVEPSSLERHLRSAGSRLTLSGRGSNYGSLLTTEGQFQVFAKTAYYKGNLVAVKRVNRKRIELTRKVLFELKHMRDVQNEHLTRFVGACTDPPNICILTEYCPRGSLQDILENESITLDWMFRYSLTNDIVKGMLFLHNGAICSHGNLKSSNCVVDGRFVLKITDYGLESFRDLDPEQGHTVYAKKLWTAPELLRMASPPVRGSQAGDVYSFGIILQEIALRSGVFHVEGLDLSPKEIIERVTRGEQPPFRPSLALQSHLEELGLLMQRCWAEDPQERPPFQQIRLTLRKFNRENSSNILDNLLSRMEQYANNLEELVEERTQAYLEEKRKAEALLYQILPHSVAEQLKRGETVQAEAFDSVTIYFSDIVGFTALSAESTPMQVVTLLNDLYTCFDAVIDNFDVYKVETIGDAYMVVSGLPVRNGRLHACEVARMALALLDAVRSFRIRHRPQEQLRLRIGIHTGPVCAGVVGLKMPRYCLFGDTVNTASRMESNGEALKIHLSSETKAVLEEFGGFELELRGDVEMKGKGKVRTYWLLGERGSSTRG

CC(=O)C1=C(C)N(Cc2ccccc2)C(=O)NC1c1cccc(C(F)(F)F)c1 (configuration not stated)
inactive: all assays above

COc1cccc([C@H]2Oc3ccc(OC)cc3C(=NOC[C@@H](O)COCc3ccco3)[C@H]2O)c1
inactive: all assays above

CC[C@@H](c1ccccc1)n1c(=O)n2n(c1=O)[C@H]1[C@H](O)[C@@H]3O[C@H]3C(=NOCc3ccccc3)[C@H]1CC2
inactive: all assays above

CC(C)CON=C1C[C@@H](O)[C@@H](O)[C@@H]2[C@H]3C(=O)N(C4CCCCC4)C(=O)[C@@H]3CC[C@@H]12
inactive: all assays above

COC(=O)N1C2CC3(C)C=C(C)OC1(C)C3c1ccccc12 (configuration not stated)
inactive: all assays above

C=CCCC1(CCC)C(=O)C(=C(O)c2ccccc2)C(=O)C(CCC)=C1OC (configuration not stated)
inactive: all assays above

CCN1C(=NCc2ccccc2)N[C@@H](CCc2ccccc2)[C@H](C(=O)OC)[C@H]1C
inactive: all assays above

CC(C)CON=C1C[C@@H](O)[C@@H](O)[C@@H]2[C@H]3C(=O)N(Cc4ccc5c(c4)OCO5)C(=O)[C@@H]3CC[C@H]12
inactive: all assays above

OC[C@H]1O[C@H](C#Cc2ccc(F)cc2F)C=C[C@H]1O
inactive: all assays above

COc1cc2c(cc1OC)[C@@H]1O[C@](CCCCN3C(=O)c4ccccc4C3=O)(C2)OC2=C1C(=O)c1ccccc1C2=O
active: [1] 1.34 µM | [2] 1.51 µM | [3] 1.51 µM | [4] 1.51 µM
inactive: [5] | [6]

C=CC[C@@]1(C(=O)OC)C=C[C@@H](C)[C@H](c2ccccc2Br)N1C(=O)C(F)(F)F
inactive: all assays above

CC1(OC(=O)c2ccc(Cl)nc2)C(=O)C=C2C=C3CCCN3C=C2C1=O (configuration not stated)
inactive: all assays above

CC(CCC#N)[N+](=O)[O-] (configuration not stated)
active: [6] 5.31 µM
inactive: all other assays above

C[C@@H]1[C@@H](c2ccccc2)Cc2nc3ccccc3nc2C[C@H]1C(=O)N1CCCC1
inactive: all assays above

COC1=CC2C(=O)C(C(c3ccccc3)C2C)C1(C)O (configuration not stated)
inactive: all assays above

COc1ccc2c(c1)O[C@H](c1ccc3c(c1)OCO3)[C@@H](OC(=O)N[C@H]1CCCc3ccccc31)C2=O
inactive: all assays above

Cc1cc(F)ccc1O[C@H]1C=C[C@@H](c2ccc3c(c2)OCO3)O[C@H]1CO
inactive: all assays above

CC=CCCN1C=C(C(C)=O)C(c2ccccc2)NC1=O (configuration not stated)
inactive: all assays above

COC(=O)C1=C(C(=O)OC)[C@@H]2N(C)c3ccc(OC)cc3[C@@]23C[C@@H](C(=O)OC)N(C(=O)c2cc(C)oc2C)C3=N1
inactive: all assays above

COC(=O)CCCC1=CC2=C(c3ccccc3)C(=O)C(C)(OC(=O)C3CCCC3)C(=O)C2=CN1CCCCO (configuration not stated)
inactive: all assays above

COC(=O)CCCC1=CC2=CC(=O)C(C)(OC(=O)c3cccs3)C(=O)C2=CN1Cc1ccco1 (configuration not stated)
inactive: all assays above

CC1(OC(=O)c2ccco2)C(=O)C=C2C=C(c3ccsc3)OC=C2C1=O (configuration not stated)
inactive: all assays above

CCCCC1=CC2=C(c3ccco3)C(=O)C(C)(OC(=O)c3ccc(OC)cc3)C(=O)C2=CN1C(CO)CO (configuration not stated)
inactive: all assays above

COC(=O)CC1=CO[C@@H](O)[C@@H]2C(CO)=CC[C@@H]12
inactive: all assays above

COCCN1C(=O)N[C@@H](c2cccc(C(F)(F)F)c2)[C@H](C(=O)OC)[C@H]1C
inactive: all assays above

COC(=O)N[C@@H](c1cccc(F)c1)C(C(C)=O)C(=O)OC (some centres not stated)
inactive: all assays above

COCC=CC1=CC2=CC(=O)C(C)(OC(=O)c3cnc4ccccc4n3)C(=O)C2=CN1CCCCO (configuration not stated)
inactive: all assays above

COC(=O)CCCC1=CC2=CC(=O)C(C)(OC(=O)c3cccs3)C(=O)C2=CN1CC(C)C (configuration not stated)
inactive: all assays above

CC=COC(=O)N[C@@H](c1ccccc1)[C@]1(C(C)=O)CCCC1=O
inactive: all assays above

O=C1OCCC=C1C(O)CCc1ccccc1 (configuration not stated)
inactive: all assays above

COC(=O)N[C@@H](c1ccco1)[C@]1(C(=O)OC)CCCC1=O
inactive: all assays above

COC(=O)CC=C[C@H](C)[C@@H](OCc1ccccc1Br)C(C)C
inactive: all assays above

C[C@@H]1C[C@H]2CC(=O)N3[C@H](CC(=O)N2[C@H]1c1ccccc1)C[C@@H](C)[C@@H]3c1ccccc1
inactive: all assays above

CC12C=C(C=CCCc3ccco3)C(C)(C1)C(CCc1ccco1)CC2=O (configuration not stated)
inactive: all assays above

CCCCc1nc2c(c3c1C[C@H](C)OC3)CN(S(=O)(=O)CCCC)CC2
inactive: all assays above

C=CCOC(=O)N[C@H](c1ccccc1)[C@H](C)C=CCC(=O)OC
inactive: all assays above

OC[C@H]1O[C@H](C#Cc2ccccc2)C=C[C@H]1O
inactive: all assays above

C[C@H]1CC[C@H]2C(=O)NC[C@H](O)CN2[C@H]1c1ccc(Br)cc1
inactive: all assays above

C=CCCN1C(=O)NC(c2ccccc2)C(C(=O)OC)=C1C (configuration not stated)
inactive: all assays above

CCC(=O)OC1(C)C(=O)C=C2C=C(c3ccsc3)OC=C2C1=O (configuration not stated)
inactive: all assays above

CCN1C(=O)[C@@H]2[C@H]3[C@H](O)[C@H](O)CC(=NO[C@@H]4O[C@H](COC(C)=O)[C@@H](OC(C)=O)[C@H](OC(C)=O)[C@@H]4OC(C)=O)[C@@H]3CC[C@H]2C1=O
inactive: all assays above

COC(=O)C1(C(=O)OC)Cc2conc2[C@@H]1c1ccccc1
inactive: all assays above

OC[C@H]1O[C@H](c2ccccc2)C=C[C@H]1O
inactive: all assays above

CCN1C(=O)NC(CCc2ccccc2)C(C(C)=O)=C1C (configuration not stated)
inactive: all assays above

COc1cc2c(cc1OC)[C@@H]1O[C@](CCCCN3C(=O)c4ccccc4C3=O)(C2)OC2=C1C(=O)CC(C)(C)C2
inactive: [6]
active: [1] 0.753 µM | [2] 0.757 µM | [3] 0.301 µM | [4] 0.478 µM | [5] 1.51 µM

COC(=O)[C@H](Cc1ccccc1)NC(=O)O[C@H]1C(=O)c2ccc(OC)cc2O[C@@H]1c1ccc2c(c1)OCO2
inactive: all assays above

COC(=O)C(C(=O)OC)[C@H]1c2ccccc2[C@@H]2C(=C[C@@H](C)[C@H]3C(=O)N(c4ccccc4)C(=O)[C@H]32)N1C(=O)OC
inactive: all assays above

COC(=O)[C@@]1(C=C2c3ccc(F)cc3[C@@H](OC)[C@@H]2C)[C@@H]2OCCC[C@@H]21
inactive: all assays above

CC(=CCO)CCO
inactive: all assays above

COC(=O)CC=C[C@@H](C)[C@@H](C=NO[C@H](C)c1cn([C@@H]2COC[C@@H]2O)nn1)N[S+](=O)([O-])c1ccc(C)cc1
inactive: all assays above

C=CC[C@@H]1C=C[C@H](ON=C[C@@H](N[S+](=O)([O-])c2ccc(C)cc2)[C@H](C)C=CCC(=O)OC)[C@H](CO)O1
inactive: all assays above

CCCCCCCC=CC1=CC2(C)CC1(C)C(CCCCCCC)CC2=O (configuration not stated)
inactive: all assays above
